Data on 58 compounds can be found in PubChem BioAssay AID1861 (The Scripps Research Institute Molecular Screening Center, 2009).

Among all 290,000 compounds or so, about 3,100 (1.1%) were called active. Rule as the data show it: active = inhibition above about 16% (passing the limit was not always enough); inactive = the rest. Shown is part of a subset that was picked to be rich in actives.

Neuropeptides B/W receptor type 1 (Homo sapiens), sequence (P48145 whole entry, looked up): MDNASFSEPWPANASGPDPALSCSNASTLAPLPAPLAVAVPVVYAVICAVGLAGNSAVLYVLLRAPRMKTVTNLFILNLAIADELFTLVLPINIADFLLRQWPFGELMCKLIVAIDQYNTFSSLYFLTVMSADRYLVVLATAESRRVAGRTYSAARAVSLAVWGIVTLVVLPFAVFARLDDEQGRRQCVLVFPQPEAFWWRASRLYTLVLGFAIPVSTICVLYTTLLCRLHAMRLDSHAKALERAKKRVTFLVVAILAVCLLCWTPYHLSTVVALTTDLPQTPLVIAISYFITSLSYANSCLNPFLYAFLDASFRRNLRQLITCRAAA

This test addresses Neuropeptides B/W receptor type 1 (Homo sapiens) (UniProt P48145). As to the kind of experiment: blockers of human neuropeptide B/W receptor 1 – cell-based, fluorescence, single concentration, primary screen (AID 1861).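 Also: cells stimulated with the agonist NPW; 0% = agonist with vehicle and 100% = vehicle without agonist.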 As to conditions: GPR7-expressing cells, fluorescence antagonist assay; at 4.4 µM; hits give high values.
As a reminder, the inhibition is the change of the read-out against control, counted positive when it falls. In the case of `CC1(C)CC(N(Cc2ccccc2)C(=O)Cc2ccccc2)CCO1` (stereo not drawn), the inhibition is -11.1% (inactive). The result for `CCCCN(CCCC)CC(O)Cn1c2ccccc2c(=O)c2ccccc21` (stereo not drawn) reads 4.5% (inactive). For `COC(=O)c1ccccc1NC(=O)CSc1n[nH]c(-c2ccncc2)n1`, the inhibition is -2.88% (inactive).

Turning to `Fc1ccc2[nH]c3c(N4CCSCC4)ncnc3c2c1`, the inhibition is -5.82% (inactive).

For `COc1ccc(CCNC(=O)c2ccccc2OCc2ccccc2)cc1`, the inhibition was 1.73% (inactive). For `Cc1cccc(N(C(=O)c2csnn2)C(C(=O)NCc2ccccc2)c2ccncc2)c1` (stereo not drawn), the inhibition was -21.8% (inactive). As to `Cc1ccccc1CN1C[C@@H]2C[C@@H](c3ccc4nsnc4c3)N3CCC[C@@]23C1=O`, the inhibition was -4.53% (inactive). Take `CCN(CC)S(=O)(=O)c1ccc(C(=O)N2CCN(C3=NS(=O)(=O)c4ccccc43)CC2)cc1`: the inhibition is -4.91% (inactive).

Regarding `O=C(/C=C/Sc1ncn[nH]1)c1ccc(Cl)cc1`, the inhibition is 4.91% (inactive). The result for `CC(NS(=O)(=O)c1ccc(Br)cc1)C(=O)NCC1CCCO1` (stereo not drawn) reads -6% (inactive). In the case of `Cc1cc(-c2ccc(S(=O)(=O)N3CCc4ccccc4C3)s2)on1`, the inhibition is 1.59% (inactive). For `CCOc1cc(/C=C/c2nc3ccccc3c(=O)[nH]2)cc(Br)c1OC`, the inhibition was 19% (inactive). `CCN(CC)CCn1cnc2c1c(=O)[nH]c(=O)n2Cc1ccccc1`: the inhibition is -8.02% (inactive). With `Cc1ccc(NC(=S)N(CCCN2CCC(C)CC2)Cc2ccco2)cc1`, the inhibition is 26.8% (active). The result for `Cc1cccc(NC(=O)c2ccc3nsnc3c2)c1C` reads 4.08% (inactive); that for `CCOC(=O)C1CCN(C(=O)CN2C(=O)c3cccnc3Oc3ccc(C)cc32)CC1`, -8.59% (inactive); that for `Cc1cc(Cl)ccc1OCCCC(=O)Nc1cccc(-n2cnnn2)c1`, 37.4% (active). The result for `O=C(c1ccco1)N1CCN(Cc2cccc(C(F)(F)F)c2)CC1` reads -13.2% (inactive); that for `O=C(CN1C(=O)/C(=C/c2ccccc2F)Sc2ccccc21)NCc1cccnc1`, 40.7% (active); that for `Oc1ccccc1-c1cc(-c2ccc(Cl)cc2)n[nH]1`, -4.03% (inactive). The result for `COc1ccc(C2Nc3ccccc3C(=O)N2Cc2ccccc2)cc1Cn1nnc2ccccc21` (stereo not drawn) reads 28.4% (active); that for `CCN(CC)Cc1c(C(=O)N/N=C/c2cccc(OCc3ccc(F)cc3)c2)nnn1-c1nonc1N`, 6.35% (inactive); that for `COc1ccc(N(CC(=O)Nc2cc(OC)ccc2OC)S(=O)(=O)c2c(C)noc2C)cc1`, -4.71% (inactive). As for `CCc1ccc(OCC(O)CN2CCN(CCO)CC2)cc1` (stereo not drawn), the inhibition is -19.8% (inactive). As for `O=C(C1CC(=O)N(c2ccc(Br)cc2)C1)N1CCCC1` (stereo not drawn), the inhibition is -7.92% (inactive).

For `CC(Sc1nnc(COc2ccccc2)n1-c1ccccc1)C(=O)O` (stereo not drawn), the inhibition was 11% (inactive). With `O=C(COc1ccc(S(=O)(=O)Nc2cccc(C(F)(F)F)c2)cc1)N1CCOCC1`, the inhibition was 26.6% (active).

`N#CCOc1ccc(C2=NO[C@@H]3[C@@H]4C[C@@H]([C@H]5C(=O)N(c6ccc7c(c6)OCO7)C(=O)[C@@H]45)[C@H]23)cc1`: the inhibition is 4.89% (inactive). As for `OC(CNCC1CCCO1)Cn1c2ccc(Br)cc2c2cc(Br)ccc21` (stereo not drawn), the figure is 25.7% (active); as for `CN(C)/C=N/c1cc(=O)n(C)c(=O)n1CC1CC1`, -1.62% (inactive); as for `Cc1ccc(S(=O)(=O)N2CCC(C(=O)N[C@@H](C)C(=O)NCc3ccco3)CC2)cc1`, 2.63% (inactive). Consider `O=C(N/N=C/c1ccccc1O)C1CCCC1`, for which the inhibition was -6.49% (inactive).

With `COc1cc(-c2nn3c(-c4cccc(C)c4)nnc3s2)cc(OC)c1OC`, the inhibition is 12.2% (inactive). Take `O=C(NCCc1c[nH]c2ccccc12)C1CCN(Cc2ccc(Br)cc2)CC1`: the inhibition is 6.85% (inactive).

As for `CCC(C(=O)Nc1ccc2c(c1)OCCO2)c1ccccc1` (stereo not drawn), the inhibition is -8.4% (inactive). As for `Cc1cc(C(=O)NCCc2ccc(Cl)cc2)c(C)o1`, the figure is -6.42% (inactive); as for `Cc1ccc(CNC(=O)C2CCN(S(=O)(=O)c3ccc4nc5c(c(C(=O)O)c4c3)CC(C)CC5)CC2)cc1` (stereo not drawn), 27.2% (active); as for `COc1ccc(C2CC(=O)NC(=O)C2)cc1`, 23% (inactive). As for `O.O.O.O=S(=O)([O-])OC[C@H]1O[C@@H](O[C@]2(COS(=O)(=O)[O-])O[C@H](OS(=O)(=O)[O-])[C@@H](OS(=O)(=O)[O-])[C@@H]2OS(=O)(=O)[O-])[C@H](OS(=O)(=O)[O-])[C@@H](OS(=O)(=O)[O-])[C@@H]1OS(=O)(=O)[O-].[Al]`, the figure is -11% (inactive); as for `COc1ccc(Nc2ncc(F)c(N3CCOCC3)n2)cc1`, -9.42% (inactive). In the case of `CCN1/C(=C/c2ccc3ccc(C)cc3[n+]2CC)Sc2ccccc21`, the inhibition is 38.4% (active). For the compound `COc1cccc(N(CC(=O)Nc2cccc(N(C)S(C)(=O)=O)c2)S(C)(=O)=O)c1`, the inhibition is -7.36% (inactive). With `CC(C)c1ccc(C(=O)OC2CCOC2=O)cc1` (stereo not drawn), the inhibition is -10.7% (inactive). As for `CCCCCCCCCCOC(=O)Cn1c(COc2ccc(C)cc2)[n+](C)c2ccccc21`, the figure is 19.5% (inactive). As for `CCCC(=O)Nc1ccc(Cl)c(NC(=O)c2ccc(Br)o2)c1`, the figure is -14% (inactive); as for `COc1ccc(C2Nc3ccccc3C(=O)N2c2ccc(F)cc2)cc1Cn1nnc2ccccc21` (stereo not drawn), -1.83% (inactive). As to `O=[N+]([O-])c1ccc(N(CCO)Cc2ccccc2)c([N+](=O)[O-])c1`, the inhibition was 23.9% (active). Turning to `O=C(COc1ccc(Cl)cc1Cl)NCCCNC(=O)c1cnccn1`, the inhibition is -1.6% (inactive). With `CN(CC(=O)Nc1ccccc1C(F)(F)F)C(=O)Cc1ccccc1F`, the inhibition was -10.8% (inactive).

Consider `O=C(Nc1ccccc1Cl)/C(Cl)=C(\Cl)S(=O)c1ccccc1` (stereo not drawn), for which the inhibition is 23.4% (active). Turning to `COc1ccc(NS(=O)(=O)c2ccc(NC(=S)NC(=O)CC(C)C)cc2)cc1`, the inhibition was 24.2% (active). For `Cc1ccc(CN2CCN(Cc3cn(C)nc3-c3ccccc3)CC2CCO)o1` (stereo not drawn), the inhibition was -17.8% (inactive). The result for `O=C(COC(=O)c1ccc(F)cc1)Nc1nc2ccc([N+](=O)[O-])cc2s1` reads -8.84% (inactive); that for `CN(c1ccccc1)S(=O)(=O)c1ccc(NC(=O)COc2ccccc2)cc1`, 1.02% (inactive); that for `COc1ccc2[nH]c(=O)c(C3c4cc(OC)c(OC)cc4CCN3C(=O)c3ccco3)cc2c1` (stereo not drawn), -13.4% (inactive). Take `O=C(CSCc1ccc([N+](=O)[O-])cc1)Nc1cccc(C(=O)Nc2ccccc2C(=O)O)c1`: the inhibition is -8.22% (inactive). The result for `O=C(Nc1ccccc1F)c1ccc2c(c1)OCO2` reads 30.2% (active).

For the compound `CCOc1ccc(S(=O)(=O)NCCCn2ccnc2)cc1NC(C)=O`, the inhibition was -14.2% (inactive).
